# The OligoGym collection
# Molecular target: AHCY
# Experiment: pooled miR-30 sensor sort-seq; sequence = guide strand
# Conditions: shRNA
# Also: reference of the scale not given here.
row,Sequence,sensor-assay potency score (higher = more potent)
1,TCGGCCAGCAGGATGATGCGGC,-0.886
2,TTGGTGTGGATGAGGTTGGTGA,-1.01
3,TTCATCTGCTCAAAGTGCCGGC,-0.375
4,TAGCTTGGTCAACTTCACATTC,-1.21
5,TTACTCATCACGAAGCTGGGGT,0.777
6,ACACACAATGGCATCATCCTTC,-0.521
7,ATGATGTCAATACAGCCTGTGG,-1.59
8,TTAGCTTGGTCAACTTCACATT,-0.84
9,AAACTTGCTCTTGGTGACGGAG,-1.03
10,TTCAGCCACTGCCTCATCCAGC,-0.886
11,TTGCTTCTCAGTTAGCTTGGTC,-0.044
12,TAACAGTCTATTCTAACCCCTG,-0.522
13,TAGAGGTTGTCAAACTTGCTCT,-0.554
14,TATAAGTCCACAGACCAGGTGA,0.25
15,TTGATGGGGTCAATCTCGGTGA,-1.04
16,ATCTCGGTGATGATGACGCGGG,-1.23
17,TTAACAGTCTATTCTAACCCCT,-0.371
18,TTGTAGAGGTTGTGGACCCCAG,-0.72
19,TTGATGTTCACCTTCTCCACGG,0.235
20,TCATCTTGTAGAGGTTGTGGAC,-0.726
21,TCGATCTGCGCCATCACCTGGT,-0.451

# Molecular target: AHDC1
# Experiment: as above
# Conditions: shRNA
row,Sequence,sensor-assay potency score (higher = more potent)
1,TTTGTATGTGGTCTTGTTCCGC,0.223
2,TTGCGGGTAGAGACCACTGGGG,-0.627
3,AACTCTGGGACTGAGACCGGGC,-0.558
4,TTGCTGTTAGCGCAGTCCTGGC,-1.57
5,TTGTATGTGGTCTTGTTCCGCC,-0.176
6,ATGCTTGCCATCAAGCTCGGGA,-0.78
7,TTTGCGGGTAGAGACCACTGGG,-0.394
8,TAGCTTGCTGCTCGTCCTGGTG,-0.838
9,TTCTTCATCTTCAGCAGCGGGG,-0.945
10,TTGGGTACCATGTAGCCACCGG,-0.207
11,TCTGGTTCCAGTTGTAGCCGGG,0.572
12,TTGAACTGGGTGCTGTCGGAGG,-0.689

# Molecular target: AIG1
# Experiment: as above
# Conditions: shRNA
row,Sequence,sensor-assay potency score (higher = more potent)
1,TTTGGAAACAACTGTATTCTAT,-0.0597
2,TAGTTACACAGGATAGAGCAGT,-0.722
3,ATAAAGGGCAGAACCGTCGTGT,0.238
4,TTATCAGTAATGACTTTGGGAA,-0.914
5,TAAATGATCCAGAACACTGCTA,0.31
6,TAATATAAAGGGCAGAACCGTC,-1.19
7,TTCTTTAACACACAGTGAGGGT,-0.962
